According to PubChem BioAssay (EPA / NIEHS):
Values joined by “and” are separate entries in the source; they are usually repeats but may differ in a detail not shown here. Identical values can stand only once. A structure can be active in one record and inactive in another. Active and inactive are the calls of the source. Rule for the calls: active = hit-call score of the fitted dose curve at least 0.9, where 1 is the maximum; inactive = score below 0.9.

What was measured:
[1] = APR_HepG2_P-H2AX_72hr: Apredica 72-hour HepG2 Assay for H2AX Phosphorylation (AID 2282916); settings: imaging, actives raise or lower the signal;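 note: phospho-histone H2A.x immunostain intensity per cell marking DNA damage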
Procedure, shortened: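 Human hepatoma HepG2 cells are dosed across ten concentrations (0.39 to 200 uM, 0.5% v/v DMSO) and incubated 72 hr. Phospho-histone H2A.x is then detected by antibody staining alongside c-Jun and Hoechst, and quantified by automated fluorescence imaging.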

[2] = APR_HepG2_MitoMembPot_72hr: Apredica 72-hour HepG2 Assay for Mitochondrial Membrane Potential (AID 2282917); settings: imaging, actives raise or lower the signal
Procedure, shortened: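 HepG2 cells dosed 72 hr with compound at 0.39–200 uM in duplicate, 0.5% v/v DMSO final. Mitochondria stained with 250 nM MitoTracker Red CMXRos for 30 min before formaldehyde fixation, imaged by high-content fluorescence; bidirectional fit versus DMSO.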

[3] = APR_HepG2_MitoticArrest_72hr: Apredica 72-hour HepG2 Assay for Mitotic Arrest (AID 2282918); settings: high-content imaging, actives raise or lower the signal
Procedure, shortened: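 HepG2, 72 hr exposure, 0.39–200 uM in duplicate, 0.5% v/v DMSO final. Formaldehyde-fixed, Triton-permeabilized, anti-phospho-histone H3/FITC plus Hoechst. ArrayScan imaging at 20x; curves fit bidirectionally against DMSO baseline.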

[4] = APR_HepG2_MicrotubuleCSK_72hr: Apredica 72-hour HepG2 Assay for Microtubule CSK Stabilty (AID 2282919); settings: HepG2 microtubule cytoskeleton, high-content imaging, actives raise or lower the signal
Procedure, shortened: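 HepG2, 72 hr cmpd exposure, 0.39–200 uM (10 pts, duplicate), 0.5% DMSO. 3.7% formaldehyde fix, 0.5% Triton perm, anti-alpha-tubulin/Cy5 plus Hoechst. HCS fluorescence intensity; bidirectional fit vs DMSO baseline; taxol as positive control.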

[5] = APR_HepG2_P-H2AX_24hr: Apredica 24-hour HepG2 Assay for H2AX Phosphorylation (AID 2282920); settings: high-content imaging, actives raise or lower the signal
Procedure, shortened: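 HCS fluorescence imaging of phospho-H2A.x immunostain (with Hoechst 33342 nuclear counterstain) in HepG2 after 24 hr compound exposure; 10 concentrations, 0.39–200 uM, duplicate wells, 0.5% v/v DMSO. Gain or loss of signal fitted relative to DMSO baseline.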

[6] = APR_HepG2_StressKinase_72hr: Apredica 72-hour HepG2 Assay for Stress Kinase (AID 2282921); settings: HepG2 stress kinase (phospho-c-Jun) imaging, actives raise or lower the signal
Procedure, shortened: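 After a 72 h compound treatment spanning 0.39 to 200 uM, formaldehyde-fixed cells are labelled for phosphorylated c-Jun and nuclei, imaged by automated fluorescence microscopy, and activity is fitted in both directions relative to DMSO controls.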

[7] = APR_HepG2_StressKinase_24hr: Apredica 24-hour HepG2 Assay for Stress Kinase (AID 2282922); settings: HepG2 stress kinase (phospho-c-Jun) imaging, actives raise or lower the signal
Procedure, shortened: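 Read-out: phospho-c-Jun immunofluorescence (Cy3 secondary) quantified by high-content imaging at 20x, nuclei defined by Hoechst 33342. Human HepG2 liver cells dosed 24 hr, 0.39–200 uM, DMSO 0.5% v/v; gain or loss of signal fitted relative to DMSO.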

[8] = APR_HepG2_p53Act_72hr: Apredica 72-hour HepG2 Assay for p53 Activation (AID 2282923); settings: high-content imaging, actives raise or lower the signal;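 note: average cellular p53 protein immunofluorescence intensity in HepG2 cells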
Procedure, shortened: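 Imaging-based endpoint: after 72 hr compound exposure (up to 200 uM, 0.5% DMSO), fixed and permeabilized monolayers were labelled with anti-p53 antibody and imaged; signal change in either direction was fitted relative to DMSO controls.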

[9] = APR_HepG2_MitoMass_72hr: Apredica 72-hour HepG2 Assay for Mitochondrial Mass (AID 2282924); settings: high-content imaging, actives raise or lower the signal;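 note: MitoTracker Red CMXRos stain intensity per cell imaged as mitochondrial mass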
Procedure, shortened: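 Read-out: MitoTracker Red fluorescence intensity from automated imaging (20x, six fields per well) in human HepG2 liver cells. Dosing ran 72 hr, 0.39–200 uM, 0.5% DMSO; bidirectional curve fitting versus DMSO baseline.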

[10] = APR_HepG2_NuclearSize_72hr: Apredica 72-hour HepG2 Assay for Nuclear Size (AID 2282925); settings: high-content imaging, actives raise or lower the signal
Procedure, shortened: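 Read-out: nuclear diameter from Hoechst 33342 images (ArrayScan, 20x, six fields/well), via cell-cycle image analysis. HepG2 were dosed 0.39–200 uM for 72 hr in 0.5% DMSO. Bidirectional fit relative to DMSO.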

[11] = ATG_CRE_CIS: Attagene CIS-FACTORIAL HepG2 Assay for human cAMP Responsive Element (CRE) binding protein 3 (AID 2282926); settings: HepG2 CRE cis-reporter, Attagene multiplexed mRNA; actives raise or lower the signal
Procedure, shortened: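 Readout: fluorescently labelled reporter transcripts resolved by capillary electrophoresis after RT-PCR, taken 24 h post-dosing in transfected HepG2. Endogenous transcription factor activity drives each cis-element reporter; gain or loss of signal fitted relative to DMSO control.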

[12] = molecular target: CCAAT/enhancer-binding protein beta (Homo sapiens) (UniProt P17676); test: ATG_C_EBP_CIS: Attagene CIS-FACTORIAL HepG2 Assay for human CCAAT/Enhancer Binding Protein (C/EBP) beta (AID 2282927); settings: HepG2 Attagene cis-factorial transcription factor reporter; actives raise or lower the signal
Sequence of CCAAT/enhancer-binding protein beta (Homo sapiens) (P17676 whole entry, looked up): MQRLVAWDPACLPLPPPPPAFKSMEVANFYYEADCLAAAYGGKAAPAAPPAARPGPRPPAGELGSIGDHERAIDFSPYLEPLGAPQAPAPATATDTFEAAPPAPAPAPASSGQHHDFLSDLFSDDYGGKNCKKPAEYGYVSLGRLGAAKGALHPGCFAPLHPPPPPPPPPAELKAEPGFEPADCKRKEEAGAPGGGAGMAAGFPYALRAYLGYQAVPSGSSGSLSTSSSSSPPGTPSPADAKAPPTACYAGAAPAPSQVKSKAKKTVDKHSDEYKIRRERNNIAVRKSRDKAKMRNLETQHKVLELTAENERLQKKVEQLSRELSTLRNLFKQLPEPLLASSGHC
Procedure, shortened: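 HepG2, transient MRTU transfection, 24 h treatment. RT-PCR plus CE fluorescence; DMSO negative control, bidirectional fit.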

[13] = ATG_CMV_CIS: Attagene CIS-FACTORIAL HepG2 Assay for human CMV (Internal Marker) (AID 2282928); settings: HepG2 CMV promoter reporter, transcription factor profiling; actives raise or lower the signal;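 note: endpoint acts as a background internal control marker rather than a target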
Procedure, shortened: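 Bidirectional fits against DMSO are applied to reporter mRNA, read by RT-PCR with capillary electrophoresis, from HepG2 cells exposed 24 h. The endpoint serves as an internal CMV background marker within the cis-factorial reporter panel.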

[14] = ATG_DR4_LXR_CIS: Attagene CIS-FACTORIAL HepG2 Assay for human Liver X Receptor (LXR), DR4 submotif (AID 2282929); settings: HepG2 Attagene DR4 cis-reporter, mRNA transcription; actives raise or lower the signal
Procedure, shortened: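 The endpoint is DR4-element-driven reporter transcripts after 24 h chemical exposure of transfected HepG2 cells. These were measured via RT-PCR and capillary electrophoresis, and gain or loss of signal was fitted relative to DMSO controls.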

[15] = molecular target: Aryl hydrocarbon receptor (Homo sapiens) (UniProt P35869); test: ATG_Ahr_CIS: Attagene CIS-FACTORIAL HepG2 Assay for human Aryl Hydrocarbon Receptor (Ahr) (AID 2282930); settings: HepG2 AhR cis-factorial reporter transcription; actives raise or lower the signal
Sequence of Aryl hydrocarbon receptor (Homo sapiens) (P35869 whole entry, looked up): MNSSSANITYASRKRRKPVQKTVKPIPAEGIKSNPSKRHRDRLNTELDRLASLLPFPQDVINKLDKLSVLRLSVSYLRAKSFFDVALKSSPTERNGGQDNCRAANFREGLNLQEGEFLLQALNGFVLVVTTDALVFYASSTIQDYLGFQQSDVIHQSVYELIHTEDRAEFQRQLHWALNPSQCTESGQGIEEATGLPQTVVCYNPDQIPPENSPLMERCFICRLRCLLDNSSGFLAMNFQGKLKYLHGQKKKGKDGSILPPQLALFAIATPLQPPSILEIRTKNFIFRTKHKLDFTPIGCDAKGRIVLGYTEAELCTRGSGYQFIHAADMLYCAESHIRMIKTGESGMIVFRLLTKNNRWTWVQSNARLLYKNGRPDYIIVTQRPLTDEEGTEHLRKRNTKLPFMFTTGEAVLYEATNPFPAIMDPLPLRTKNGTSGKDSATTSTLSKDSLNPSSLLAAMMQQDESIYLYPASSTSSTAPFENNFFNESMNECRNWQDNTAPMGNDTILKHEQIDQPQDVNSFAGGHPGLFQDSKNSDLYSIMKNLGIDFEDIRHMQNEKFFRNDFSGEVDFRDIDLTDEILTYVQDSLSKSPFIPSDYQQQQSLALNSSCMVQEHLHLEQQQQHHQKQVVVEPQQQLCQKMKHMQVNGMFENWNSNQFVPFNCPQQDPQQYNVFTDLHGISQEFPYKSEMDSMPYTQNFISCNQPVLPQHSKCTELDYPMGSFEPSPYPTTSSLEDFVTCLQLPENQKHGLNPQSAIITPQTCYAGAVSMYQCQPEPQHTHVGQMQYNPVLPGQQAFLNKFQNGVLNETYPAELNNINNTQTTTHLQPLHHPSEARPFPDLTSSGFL
Procedure, shortened: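 Endogenous factor activity is tracked through cis-promoter reporter units transfected into HepG2 cells. Transcript levels at 24 h are read by fluorescent RT-PCR and capillary electrophoresis, with activity in either direction scored relative to DMSO.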

[16] = ATG_AP_2_CIS: Attagene CIS-FACTORIAL HepG2 Assay for human Activator Protein 2 (AP-2) (AID 2282932); settings: HepG2 AP-2 cis-reporter, Attagene transcription factor profiling; actives raise or lower the signal
Procedure, shortened: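 Liver-derived HepG2 line, cis-reporter system measuring endogenous factors; 24 h dosing; reporter mRNA detected by fluorescent RT-PCR and capillary electrophoresis.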

[17] = ATG_BRE_CIS: Attagene CIS-FACTORIAL HepG2 Assay for human Bone Morphogenetic Protein (BMP) Response Element (BRE) (AID 2282933); settings: HepG2 BMP response element reporter, Attagene transcription factor profiling; actives raise or lower the signal
Procedure, shortened: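 HepG2 cells transiently transfected with multiplexed cis-element reporter units were dosed with chemical for 24 h. Reporter mRNA was measured by RT-PCR with fluorescent labelling, HpaI digestion and capillary electrophoresis; bidirectional fitting relative to DMSO.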

[18] = molecular target: Retinoic acid receptor alpha (Homo sapiens) (UniProt P10276); test: ATG_DR5_RAR_CIS: Attagene CIS-FACTORIAL HepG2 Assay for human Retinoic Acid Receptor Alpha (RARE), DR5 submotif (AID 2282934); settings: HepG2 Attagene cis-factorial RARE DR5 reporter, mRNA; actives raise or lower the signal;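 for AC50: reporter responds to endogenous RAR alpha beta and gamma in HepG2 not RARA alone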
Sequence of Retinoic acid receptor alpha (Homo sapiens) (P10276 whole entry, looked up): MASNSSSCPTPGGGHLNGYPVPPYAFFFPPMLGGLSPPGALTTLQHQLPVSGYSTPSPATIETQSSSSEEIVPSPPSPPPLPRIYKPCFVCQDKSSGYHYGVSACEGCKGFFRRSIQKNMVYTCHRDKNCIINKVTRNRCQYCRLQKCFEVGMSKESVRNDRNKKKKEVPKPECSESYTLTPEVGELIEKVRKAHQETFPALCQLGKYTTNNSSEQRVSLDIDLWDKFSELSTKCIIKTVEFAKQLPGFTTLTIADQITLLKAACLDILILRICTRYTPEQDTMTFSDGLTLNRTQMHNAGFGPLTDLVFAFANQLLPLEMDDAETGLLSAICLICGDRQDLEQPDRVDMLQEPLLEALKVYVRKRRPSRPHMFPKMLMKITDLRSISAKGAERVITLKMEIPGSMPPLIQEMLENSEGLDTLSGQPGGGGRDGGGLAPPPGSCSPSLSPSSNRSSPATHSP
Procedure, shortened: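 After 24 h of chemical exposure, transiently transfected HepG2 cells were lysed for total RNA; the DR5-regulated reporter transcript was quantified via RT-PCR and capillary electrophoresis, with activity fitted bidirectionally against DMSO.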

[19] = ATG_AP_1_CIS: Attagene CIS-FACTORIAL HepG2 Assay for human Activator Protein 1 (AP-1) (AID 2282931); settings: HepG2 Attagene cis-factorial AP-1 reporter mRNA; actives raise or lower the signal
Procedure, shortened: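 Readout is reporter transcript level from endogenous transcription factor activity, quantified by RT-PCR with fluorescent primer extension and capillary electrophoresis. Transiently transfected HepG2 cells, 24 h exposure. Curves fitted both directions versus DMSO.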

[20] = molecular target: Transcription factor E2F1 (Homo sapiens) (UniProt Q01094); test: ATG_E2F_CIS: Attagene CIS-FACTORIAL HepG2 Assay for human E2F Transcription Factor 1 (AID 2282935); settings: HepG2 Attagene cis-reporter, E2F reporter RNA transcripts; actives raise or lower the signal
Sequence of Transcription factor E2F1 (Homo sapiens) (Q01094 whole entry, looked up): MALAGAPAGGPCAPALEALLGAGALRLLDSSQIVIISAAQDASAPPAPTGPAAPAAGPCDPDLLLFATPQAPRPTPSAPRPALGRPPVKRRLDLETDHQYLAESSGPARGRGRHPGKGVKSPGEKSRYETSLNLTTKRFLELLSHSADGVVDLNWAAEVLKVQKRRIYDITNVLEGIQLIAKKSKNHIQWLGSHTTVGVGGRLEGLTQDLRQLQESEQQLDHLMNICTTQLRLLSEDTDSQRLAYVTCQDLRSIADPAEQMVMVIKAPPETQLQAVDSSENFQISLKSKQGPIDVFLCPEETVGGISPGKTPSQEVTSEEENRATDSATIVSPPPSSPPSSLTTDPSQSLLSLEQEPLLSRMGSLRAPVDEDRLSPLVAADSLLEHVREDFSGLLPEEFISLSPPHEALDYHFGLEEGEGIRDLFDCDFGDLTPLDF
Procedure, shortened: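 Liver-derived HepG2 cells expressing transfected promoter-driven reporter units received test chemical for 24 hours. Signal gains or losses were fitted bidirectionally against DMSO.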

Measured: AC50

CC(C)C(=O)OCC(C)(C)C(OC(=O)C(C)C)C(C)C (configuration not stated)
active: [15] 69 µM
not listed: [19] | [20]
inactive: all other assays above

CCC(C)(CC)c1cc(NC(=O)c2c(OC)cccc2OC)on1
active: [11] 1.16 µM | [12] 1.48 µM | [14] 32 µM | [15] 20.5 µM | [17] 9.92 µM | [18] 12.7 µM
not listed: [8] | [19] | [20]
inactive: all other assays above

CCCCCCCCCc1ccc(O)cc1
active: [14] 30.2 µM and 11.1 µM | [19] 178 µM | [16] 169 µM | [17] 55.7 µM
inactive: [1] | [2] | [3] | [4] | [5] | [6] | [7] | [8] | [9] | [10] | [11] | [12] | [13] | [14] | [15] | [19] | [16] | [17] | [18]

O=C(NC(=O)c1cc(F)c(F)cc1Cl)Nc1cc(F)ccc1N1CCC(C(=O)O)CC1
active: [18] 4.16 µM
not listed: [20]
inactive: all other assays above

N#Cc1ccc(N(CC(N)=O)CC(F)(F)F)cc1C(F)(F)F
active: [18] 1.56 µM
not listed: [19]
inactive: all other assays above

Cc1cc2c3c(c1)C(c1ccccc1)=N[C@@H](NC(=O)c1ccncc1)C(=O)N3CC2
active: [11] 100 µM | [13] 100 µM | [14] 161 µM
not listed: [19]
inactive: all other assays above

Cc1cc(-c2ccc(N)c(C)c2)ccc1N
inactive: [1] | [2] | [3] | [4] | [5] | [6] | [8] | [9] | [10] | [11] | [12] | [13] | [14] | [19] | [16] | [17] | [18] | [20]
active: [13] 60.2 µM

O=C(O)C(F)(F)C(F)(F)C(F)(F)C(F)(F)C(F)(F)C(F)(F)C(F)(F)C(F)(F)C(F)(F)F
active: [1] 108 µM | [3] 98.1 µM | [5] 113 µM | [6] 113 µM | [8] 113 µM | [9] 111 µM | [10] 122 µM | [11] 62.2 µM | [13] 86.6 µM | [14] 27.3 µM and 23.9 µM and 13.3 µM | [15] 69.7 µM | [19] 59 µM and 12.1 µM | [16] 46.5 µM
inactive: [2] | [4] | [7] | [11] | [12] | [13] | [15] | [19] | [16] | [17] | [18]

CCCCCCCCCC[N+](C)(C)CCCCCCCCCC
inactive: [6] | [7] | [10] | [11] | [12] | [15] | [17] | [18]
active: [1] 5.55 µM | [2] 41.2 µM | [3] 3.61 µM | [4] 15.6 µM | [5] 6.27 µM | [8] 3.25 µM | [9] 3.13 µM | [13] 179 µM | [14] 6.09 µM | [16] 100 µM

CC(c1ccc(O)cc1)(c1ccc(O)cc1)c1ccc(O)cc1
inactive: [2] | [4] | [6] | [7] | [12] | [15] | [18]
active: [1] 95.4 µM | [3] 105 µM | [5] 111 µM | [8] 110 µM | [9] 170 µM | [10] 105 µM | [11] 8.32 µM | [13] 20.2 µM | [14] 7.38 µM | [16] 18.1 µM | [17] 18.3 µM

O=C(O)C(F)(F)C(F)(F)C(F)(F)C(F)(F)C(F)(F)C(F)(F)C(F)(F)C(F)(F)F
active: [3] 111 µM | [8] 106 µM | [13] 62.9 µM and 267 µM | [14] 81.9 µM and 50 µM | [19] 50.5 µM and 274 µM and 16.7 µM | [17] 248 µM | [20] 55.4 µM
inactive: [1] | [2] | [4] | [5] | [6] | [9] | [10] | [11] | [12] | [13] | [14] | [15] | [16] | [17] | [18] | [20]
